# Measured values: PubChem BioAssay (NCATS)
# Where “and” joins values, the source holds several entries; their conditions need not be identical. Equal values may be shown once. Records with an inconclusive call do not appear. The source holds several records for some structures; these can differ, active in one and inactive in another. Unmarked numbers belong to inactive results. Calls of active or inactive are those of the source. Unless noted, calls follow the shape of the dose curve; as a rule, active = well fitted curve in the direction sought with a large enough effect; inconclusive = small, poorly fitted or top-dose-only effect, or another doubt; inactive = no such curve, though single readings can be large; an effect the other way counts as inactive or inconclusive.
# What was measured:
# [1] = target: Cellular tumor antigen p53 (Homo sapiens) (UniProt P04637); experiment: Primary qHTS for small molecule compounds that upregulate eGFP-tagged delta133p53alpha (in N-terminal) cells. (AID 2060322); settings: NCI-H358 eGFP-delta133p53alpha fluorescence, 24 h; activation: stronger effect = higher value; also: nearly all actives have a fitted effect of over 75% in size; also: potency is read from the fitted curve at half-maximal effect;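 as to activation: series mostly up to about 56 µM; 0% = DMSO vehicle and 100% = reference activator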
# Chain of Cellular tumor antigen p53 (Homo sapiens) (P04637 whole entry, looked up): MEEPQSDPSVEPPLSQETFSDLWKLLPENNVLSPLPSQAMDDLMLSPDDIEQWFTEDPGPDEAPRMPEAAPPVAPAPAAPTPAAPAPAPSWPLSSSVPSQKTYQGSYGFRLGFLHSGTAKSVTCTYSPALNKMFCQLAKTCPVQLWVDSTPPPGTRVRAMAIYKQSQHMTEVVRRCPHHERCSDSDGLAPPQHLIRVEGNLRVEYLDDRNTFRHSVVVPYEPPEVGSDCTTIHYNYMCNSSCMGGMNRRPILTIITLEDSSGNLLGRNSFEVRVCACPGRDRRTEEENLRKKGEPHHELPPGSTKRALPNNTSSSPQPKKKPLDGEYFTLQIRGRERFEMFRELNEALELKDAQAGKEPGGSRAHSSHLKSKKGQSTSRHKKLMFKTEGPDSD
# Outline: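 NCI-H358 cells pre-induced 24 h with 10 ng/ml doxycycline to express N-terminal eGFP-delta133p53alpha, then dosed 24 h at 37C without doxycycline; fixed, Hoechst-stained, GFP intensity by laser scanning cytometry, normalized to DMSO (0%) and 57.5 uM 5-azacytidine (100%).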
# [2] = target: Aldehyde dehydrogenase, mitochondrial (Homo sapiens) (UniProt P05091); experiment: qHTS for Inhibitors of the Aldehyde Dehydrogenase Family (ALDH2) Validation screens (AID 2061302; active = well fitted inhibition curve with a large enough effect; title and protocol of this record describe different tests;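 also: plate controls were DMSO vehicle for no effect and maximal DPI positive control response for full effect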)
# [3] = target: Aldehyde dehydrogenase, mitochondrial (Homo sapiens) (UniProt P05091); experiment: qHTS for Inhibitors of the Aldehyde Dehydrogenase Family (ALDH2) Primary screen (AID 2061308);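 also: plate controls were vehicle for no effect and reference inhibitor for full effect; nearly all actives have a fitted effect of over 55% in size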
# [4] = target: Retinaldehyde dehydrogenase 3 (Homo sapiens) (UniProt P47895); experiment: qHTS for Inhibitors of the Aldehyde Dehydrogenase Family (ALDH1A3) Validation screen (AID 2061312); also: % is scaled to controls: 0 for no effect and ±100 for the full control effect; nearly all actives have a fitted effect of over 45% in size
# [5] = target: Retinaldehyde dehydrogenase 3 (Homo sapiens) (UniProt P47895); experiment: qHTS for Inhibitors of the Aldehyde Dehydrogenase Family (ALDH1A3) Primary screen (AID 2061315);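 also: plate controls were DMSO vehicle for no effect and reference inhibitor for full effect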
# [6] = BET inhibitor-based combinations targeting novel dependencies in MECOM-rearranged (r) AML: SET-2 cell line (AID 2202231); settings: SET-2 AML cells viability, CellTiter-Glo luminescence, 48 h; viability: stronger effect = lower value, concentration not given here; also: nearly all actives have a fitted effect of over 35% in size; also: potency is read from the fitted curve at half-maximal effect;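 as to viability: plate controls were DMSO treated cells for no effect and wells without cells for full effect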
# Outline: (§1)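 AML cell lines seeded at 500 cells/well, treated with 11-point dose curves for 48 h. Viability by CellTiter-Glo luminescence, normalised to DMSO and empty wells; activity expressed as AUC and per-cell-line Z-transformed AUC.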
# [7] = BET inhibitor-based combinations targeting novel dependencies in MECOM-rearranged (r) AML: OCI-AML3 cell line (AID 2202232); settings: Potency: OCI-AML3 viability; also: nearly all actives have a fitted effect of over 35% in size; also: potency is read from the fitted curve at half-maximal effect
# Outline: as §1
# [8] = BET inhibitor-based combinations targeting novel dependencies in MECOM-rearranged (r) AML: MV-4-11 cell line (AID 2202233); also: nearly all actives have a fitted effect of over 45% in size; also: potency is read from the fitted curve at half-maximal effect
# Outline: (§2)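 Cells at 500/well were exposed for 48 hr to MIPE v5.0 drugs as 11-point dose curves. Viability was read by CellTiter-Glo luminescence and normalized to DMSO and empty-well controls. Activity was expressed as AUC and per-cell-line Z-AUC.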
# [9] = BET inhibitor-based combinations targeting novel dependencies in MECOM-rearranged (r) AML: HNT-34 cell line (AID 2202234); also: potency is read from the fitted curve at half-maximal effect; nearly all actives have a fitted effect of over 35% in size
# Outline: as §2
# [10] = BET inhibitor-based combinations targeting novel dependencies in MECOM-rearranged (r) AML: UCSD-AML1 cell line (AID 2202235); also: potency is read from the fitted curve at half-maximal effect; nearly all actives have a fitted effect of over 40% in size
# Outline: as §2
# [11] = BET inhibitor-based combinations targeting novel dependencies in MECOM-rearranged (r) AML: AML-191 cell line (AID 2202236; also: nearly all actives have a fitted effect of over 35% in size; also: potency is read from the fitted curve at half-maximal effect)
# Outline: as §1
# [12] = target: Cellular tumor antigen p53 (Homo sapiens) (UniProt P04637); experiment: Primary qHTS for small molecule compounds that upregulate eGFP-tagged delta133p53alpha (in C-terminal) cells. (AID 2060324); also: potency is read from the fitted curve at half-maximal effect
# Outline: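 NCI-H358 cells pre-induced 24 h with 100 ng/ml doxycycline to express delta133p53alpha-eGFP, then dosed in doxycycline-free medium for 24 h at 37C. Fixed, Hoechst-stained; GFP intensity by laser scanning cytometry, normalized to DMSO wells.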
# [13] = target: Aldehyde dehydrogenase, mitochondrial (Homo sapiens) (UniProt P05091); experiment: qHTS for Inhibitors of the Aldehyde Dehydrogenase Family (ALDH2) Confirmatory screens (AID 2061303; active = well fitted inhibition curve with a large enough effect; title and protocol of this record describe different tests; also: % is scaled to controls: 0 for no effect and ±100 for the full control effect; nearly all actives have a fitted effect of over 45% in size)
# [14] = qHTS for Inhibitors of the Aldehyde Dehydrogenase Family (ALDH1A2, ALDH1A3, ALDH2, ALDH3A1) (AID 2061307); also: % is scaled to controls: 0 for no effect and ±100 for the full control effect; nearly all actives have a fitted effect of over 50% in size
# [15] = target: Retinaldehyde dehydrogenase 3 (Homo sapiens) (UniProt P47895); experiment: qHTS for Inhibitors of the Aldehyde Dehydrogenase Family (ALDH1A3) Confirmatory screens (AID 2061311); also: nearly all actives have a fitted effect of over 60% in size
# [16] = target: Aldehyde dehydrogenase 1A1 (Homo sapiens) (UniProt P00352); experiment: qHTS for Inhibitors of the Aldehyde Dehydrogenase Family (ALDH1A1) Confirmatory screens (AID 2061316); also: nearly all actives have a fitted effect of over 65% in size
# [17] = BET inhibitor-based combinations targeting novel dependencies in MECOM-rearranged (r) AML: AML-194 cell line (AID 2202237;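 also: plate controls were vehicle wells for no effect and wells without cells for full effect; nearly all actives have a fitted effect of over 40% in size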)
# Outline: as §1
structure (smiles),measurement,setting,value
CS(=O)(=O)c1cccc(CNc2nc(Nc3ccc4c(c3)CCC(=O)N4)ncc2C(F)(F)F)c1,Potency,[1],21.3 µM (active)
same,activation,[1],-20.3% and 55.5%
same,Potency,[2],inactive
same,Potency,[3],inactive
same,Potency,[4],inactive
same,Potency,[5],inactive
same,Potency,[6],16.6 µM (active)
same,Potency,[7],20.9 µM (active)
same,Potency,[8],0.209 µM (active)
same,Potency,[9],9.34 µM (active)
same,Potency,[10],10.5 µM (active)
same,Potency,[11],9.34 µM (active)
O=C(CCCCCCSc1ccc2ccccc2c1)NO,activation,[1],0%
c1ccc2c(c1)CCc1ccccc1N2,activation,[1],10.7%
CCN(CC)CCOc1ccc(Nc2ncc3cc(-c4c(Cl)cccc4Cl)c(=O)n(C)c3n2)cc1,Potency,[1],5.44 µM (active)
same,activation,[1],-1.41%
same,Potency,[12],26.9 µM (active)
same,Potency,[2],inactive
same,Potency,[13],inactive
same,Potency,[14],inactive
same,Potency,[15],inactive
same,Potency,[16],inactive
same,Potency,[6],3.72 µM (active)
same,Potency,[7],2.63 µM (active)
same,Potency,[8],0.59 µM (active)
same,Potency,[9],0.0295 µM (active)
same,Potency,[10],2.95 µM (active)
same,Potency,[11],2.35 µM (active)
CCCCCCCCCCCCCCCC[N+](C)(C)CCN(Cc1ccc(OC)cc1)c1ncccn1,Potency,[1],34.7 µM (active)
COC(=O)[C@H]1[C@H]2C[C@@H]3c4[nH]c5cc(OC)ccc5c4CCN3C[C@H]2C[C@@H](OC(=O)c2cc(OC)c(OC)c(OC)c2)[C@@H]1OC,Potency,[1],27.6 µM (active)
same,activation,[1],-18%
same,Potency,[2],inactive
same,Potency,[3],inactive
same,Potency,[4],inactive
same,Potency,[5],inactive
CN(C)c1ccc(/C=C2\C(=O)Nc3ccccc32)cc1,Potency,[1],43.2 µM (active)
same,activation,[1],-19.4%
same,Potency,[2],inactive
same,Potency,[4],inactive
NC(=O)NO,Potency,[1],30.6 µM (active)
same,activation,[1],-16.4% and -32.9%
same,Potency,[12],inactive
same,Potency,[2],inactive
same,Potency,[4],inactive
same,viability,[6],114%
same,Potency,[7],inactive
same,Potency,[8],inactive
same,Potency,[11],inactive
same,Potency,[17],inactive
CCOc1ccccc1OCC1CNCCO1 (stereo not given),activation,[1],-17.6%
CC(=O)OC[C@H]1O[C@@H](OC(C)=O)[C@H](OC(C)=O)[C@@H]1OC(C)=O,activation,[1],28.8%
O=C1NC(=O)C(=Cc2ccc3c(c2)OC(F)(F)O3)S1,activation,[1],27.2%
CNCC[C@H](Oc1cccc2ccccc12)c1cccs1,Potency,[1],17.4 µM (active)
same,activation,[1],8.04%
C[C@H]1C[C@H]2[C@@H]3CCC4=CC(=O)C=C[C@]4(C)[C@@H]3C(=O)C[C@]2(C)[C@@]1(O)C(=O)CO,activation,[1],-19.3%
CCCC(C(=O)OCCN(CC)CC)(c1ccccc1)c1ccccc1,Potency,[1],34.7 µM (active)
same,activation,[1],-51.2%
same,Potency,[2],inactive
same,Potency,[4],inactive
Oc1ccc(-c2nc(-c3ccc(F)cc3)c(-c3ccncc3)[nH]2)cc1,Potency,[1],38.5 µM (active)
same,activation,[1],9.98% and -12.3%
same,Potency,[12],inactive
same,Potency,[2],inactive
same,Potency,[4],inactive
same,Potency,[8],18.6 µM (active)
